Pf Dd2 growth: P. falciparum Dd2 growth inhibition | hit rate 2.3% among 94,000 | activity change, % at 10 µM | SYBR Green, 72 h; hits give low values; in the data active = activity change below about -80%
C diff HTS: C. difficile growth inhibition | Clostridium difficile clinical isolate growth, OD600, 24 h; hits give low values | growth activity, negative = inhibition, % at 16 µg/mL (by protocol) | hit rate 0.25% among 86,000 | AID 1259249;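 active = mean growth activity at or below -80% and every replicate also at or below -80%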
Each line names hits and unclear results; the compound was inactive in the other large screens; ! = repeats disagree. Shown are actives, neighbours in structure and some others; about 2.3% of the full set was active somewhere.

COc1ccc2c3c([nH]c2c1)[C@@H](CO)N(C(=O)Nc1c(C)noc1C)CC31CN(CC2CCOCC2)C1	none
C[C@H](CO)N1C[C@H](C)[C@H](CN(C)Cc2ccc(C(=O)O)cc2)Oc2c(NC(=O)Nc3ccc(F)cc3)cccc2C1=O	none
C[C@H](CO)N1C[C@H](C)[C@@H](CN(C)S(=O)(=O)c2ccccc2)OCCCC[C@H](C)Oc2ccc(NC(=O)C3CCCCC3)cc2C1=O	none
CCS(=O)(=O)N1[C@H](CO)[C@H](c2ccccc2)[C@@H]1CN(C)Cc1ccccn1	none
C[C@@H]1CN([C@H](C)CO)C(=O)c2cccc(NC(=O)Nc3ccc(F)cc3)c2O[C@@H]1CN(C)Cc1ccc(C(=O)Nc2ccccc2N)cc1	Pf Dd2 growth -89
COc1ccc2c3c(n(C)c2c1)[C@@H](CO)N(C(=O)Nc1ccc(F)cc1)CC31CCN(Cc2ccccn2)CC1	Pf Dd2 growth -88
Cc1ccc(CN(C)C[C@@H]2OCc3cn(nn3)CCCC(=O)N([C@@H](C)CO)C[C@H]2C)cc1	none
Cc1ccc(S(=O)(=O)N(C)C[C@H]2Oc3ccc(NS(=O)(=O)c4cccs4)cc3CC(=O)N([C@@H](C)CO)C[C@@H]2C)cc1	none
COc1ccc(C#Cc2ccc([C@H]3[C@H]4CN(C(=O)c5ccc(F)cc5)CC(=O)N4[C@H]3CO)cc2)cc1	Pf Dd2 growth -85
Cc1ccc(S(=O)(=O)N(C)C[C@@H]2OCCCC[C@@H](C)Oc3ccc(NC(=O)C4CCCCC4)cc3C(=O)N([C@@H](C)CO)C[C@H]2C)cc1	none (no result: C diff HTS)
COc1ccc2c3c([nH]c2c1)[C@@H](CO)N(C(=O)Nc1ccc(F)cc1)CC31CN(S(=O)(=O)c2cccs2)C1	C diff HTS -95
C[C@@H]1CN([C@@H](C)CO)C(=O)c2cccc(NC(=O)c3ccc(-c4nccs4)cc3)c2O[C@@H]1CN(C)C(=O)Nc1cccc2ccccc12	Pf Dd2 growth -86
C[C@H]1CN([C@@H](C)CO)C(=O)c2cc(-c3cccc(C#N)c3)cnc2O[C@@H]1CN(C)Cc1cccnc1	none (no result: C diff HTS)
C[C@@H]1CN([C@@H](C)CO)S(=O)(=O)c2ccc(C#CCN(C)C)cc2O[C@H]1CN(C)C(=O)C1CCCCC1	none
O=C(CCN1CCCCC1)N[C@H]1CC[C@H](CCn2cc(-c3ccccc3)nn2)O[C@@H]1CO	none
Cc1ccc(S(=O)(=O)N(C)C[C@H]2OCCCC[C@@H](C)Oc3ccc(NC(=O)C4CCCCC4)cc3C(=O)N([C@@H](C)CO)C[C@H]2C)cc1	none
C[C@H](NC(=O)C[C@@H]1CC[C@H](NC(=O)CN2CCOCC2)[C@@H](CO)O1)c1ccccc1	none (no result: C diff HTS)
C[C@H]1CCCCO[C@H](CN(C)C(=O)C2CCCCC2)[C@@H](C)CN([C@@H](C)CO)C(=O)c2cc(NS(=O)(=O)c3ccc(Cl)cc3)ccc2O1	none
C[C@@H]1CN([C@H](C)CO)C(=O)c2cc(NC(=O)C3CCCCC3)ccc2O[C@@H](C)CCCCO[C@@H]1CN(C)S(=O)(=O)c1ccc(Cl)cc1	Pf Dd2 growth -86
C[C@H]1CN([C@@H](C)CO)C(=O)c2cc(C#Cc3ccccc3F)cnc2O[C@@H]1CN(C)C(=O)c1ccc2c(c1)OCO2	Pf Dd2 growth -82
CCC(=O)N1CC2(C1)[C@@H](c1ccc(-c3ccc(F)cc3)cc1)[C@@H](CO)N2S(C)(=O)=O	none
C[C@H]1CN([C@@H](C)CO)C(=O)c2cc(-c3cncnc3)cnc2O[C@@H]1CN(C)C(=O)Nc1ccc2c(c1)OCO2	none
C[C@@H]1CCCCO[C@H](CN(C)C(=O)Nc2ccc(C(F)(F)F)cc2)[C@@H](C)CN([C@@H](C)CO)C(=O)c2cc(NC(=O)NC3CCCCC3)ccc2O1	Pf Dd2 growth -90
C[C@@H]1CN([C@@H](C)CO)C(=O)c2cc(NC(=O)NC3CCCCC3)ccc2O[C@@H](C)CCCCO[C@@H]1CN(C)S(=O)(=O)c1cccs1	Pf Dd2 growth -88.9
Cc1ccc(-c2ccc3c(c2)O[C@@H](CN(C)Cc2ccncc2)[C@H](C)CN([C@H](C)CO)S3(=O)=O)cc1	Pf Dd2 growth -84
COc1ccc2c3c(n(C)c2c1)[C@H](CO)N(Cc1ccccc1)CC31CCN(S(=O)(=O)c2ccc(C)cc2)CC1	Pf Dd2 growth -84
Cc1ccc(S(=O)(=O)N[C@@H]2CC[C@@H](CCn3cc(C4CCCC4)nn3)O[C@H]2CO)cc1	none
CCC(=O)Nc1ccc2c(c1)OC[C@H](C)N(CCc1ccccc1)C[C@H](C)[C@@H](OC)CN(C)C2=O	none
CO[C@H]1CN(C)C(=O)c2ccc(NC(=O)c3nc4ccccc4s3)cc2OC[C@H](C)N(Cc2ccncc2)C[C@@H]1C	Pf Dd2 growth -93.4 (no result: C diff HTS)
C[C@H]1CN([C@@H](C)CO)C(=O)c2cc(NC(=O)CCCCCC(=O)Nc3ccccc3N)ccc2O[C@@H]1CN(C)Cc1ccc2c(c1)OCO2	none
COc1ccc(NC(=O)Nc2ccc3c(c2)CC(=O)N([C@@H](C)CO)C[C@@H](C)[C@H](CN(C)CC2CC2)O3)cc1	none
Cc1ccc(S(=O)(=O)Nc2ccc3c(c2)C(=O)N([C@@H](C)CO)C[C@H](C)[C@H](CN(C)C(=O)c2ccncc2)OCCCC[C@@H](C)O3)cc1	none (no result: C diff HTS)
C[C@@H]1CCCCO[C@H](CN(C)Cc2ccncc2)[C@@H](C)CN([C@@H](C)CO)C(=O)c2cc(NC(=O)C3CCCCC3)ccc2O1	Pf Dd2 growth -84.9
C[C@H]1CN([C@@H](C)CO)C(=O)c2c(c3ccccc3n2C)-c2ccccc2CO[C@H]1CN(C)C(=O)Nc1ccc(-c2ccccc2)cc1	Pf Dd2 growth -89
COc1ccc2c3c(n(C)c2c1)[C@H](CO)NCC31CCN(S(=O)(=O)c2cccc(C)c2)CC1	none
COc1ccc(S(=O)(=O)N(C)C[C@H]2OCCCC[C@H](C)Oc3ccc(NS(=O)(=O)c4ccc(Cl)cc4)cc3C(=O)N([C@H](C)CO)C[C@@H]2C)cc1	Pf Dd2 growth -87
CN1c2ccc(Br)cc2[C@H]2[C@H](CCN2C(=O)Nc2ccc(F)cc2)[C@H]1CO	none
C[C@@H]1CN([C@@H](C)CO)C(=O)c2cc(C#CCN(C)C)cnc2O[C@H]1CN(C)C(=O)c1ccc(F)cc1	none
C[C@@H]1CCCCO[C@@H](CN(C)C(=O)Nc2cccc3ccccc23)[C@@H](C)CN([C@H](C)CO)C(=O)c2cc(NC(=O)Nc3cccc4ccccc34)ccc2O1	none (no result: C diff HTS)
C[C@@H]1CCCCO[C@H](CN(C)S(=O)(=O)c2ccc(Cl)cc2)[C@@H](C)CN([C@H](C)CO)C(=O)c2cc(NC(=O)C3CCCCC3)ccc2O1	none
CCCNC(=O)[C@H]1[C@H](CO)[C@H]2Cn3c(cccc3=O)[C@@H]1N2C(=O)Nc1cc(F)ccc1F	none
COc1ccc2c3c([nH]c2c1)[C@@H](CO)N(C(=O)Nc1ccc(F)cc1)CC31CCN(C(=O)Nc2ccc3c(c2)OCO3)CC1	none
C[C@@H]1CCCCO[C@H](CN(C)Cc2ccc(C(F)(F)F)cc2)[C@@H](C)CN([C@@H](C)CO)C(=O)c2cc(NC(=O)C3CCCCC3)ccc2O1	Pf Dd2 growth -84.6
COc1ccc(S(=O)(=O)N(C)C[C@@H]2OCCCC[C@H](C)Oc3ccc(NC(=O)c4ccccc4)cc3C(=O)N([C@H](C)CO)C[C@@H]2C)cc1	none
COc1cc2c(cc1O)C=[N+](Cc1cc3c(cc1Br)OCO3)CC2	none (no result: Pf Dd2 growth)

Bioassay records (PubChem BioAssay)
